# Data: the supplement of paper PMC10849652
# Of roughly 8,800 targets only a part is listed; those with a hit were picked by preference. About 0.5% of all pairs of compound and target were hits. A number with no mark means an inactive call.
# Assays:
# Test in all cases: log2 fold change, soluble protein after heating vs DMSO (PISA); higher = thermal stabilisation; K562 lysate, 10 uM; active = over 0.2 and 3.5 SD of the protein, either way, in both replicates (recomputed)
# ibrutinib = compound: C=CC(=O)N1CCC[C@@H](n2nc(-c3ccc(Oc4ccccc4)cc3)c3c(N)ncnc32)C1 [ibrutinib]
# How it was run: (§1)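 K562 pellets were dounce-homogenised in PBS pH 7.4 with 1 mM MgCl2, and the crude extract at 1 mg/mL protein was treated with 10 μM compound for 30 min. Aliquots were heated for 3 min across 48°C-58°C, pooled, and brought to 0.5% NP-40 at 4°C; soluble protein was the supernatant after 21,000xg for 90 min. Soluble protein was quantified by TMTpro 16plex LC-MS/MS with channel sums equalised, and reported as log2 fold change in thermal stability against DMSO controls, with values from duplicates.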
# [1] = compound: CC(=O)c1cnc2ccc(-c3cc(Cl)c(O)c(Cl)c3)nc2c1N[C@H]1CC[C@H](CN(C)C)CC1
# How it was run: as §1
# ralimetinib = compound: CC(C)(C)Cn1c(N)nc2ccc(-c3[nH]c(C(C)(C)C)nc3-c3ccc(F)cc3)nc21 [ralimetinib]
# How it was run: as §1
# [2] = compound: CC(C)(O)CC(=O)NCCn1ccc2ncnc(Nc3ccc(Oc4cccc(C(F)(F)F)c4)c(Cl)c3)c21
# How it was run: as §1
# [3] = compound: CC(C)C1=C2N=C(C=C(N2N=C1)NCC3=CC=CC=C3)NCCCCCCN
# How it was run: as §1
# [4] = compound: CC1=C(C(CC(=O)N1)C2=CC=C(C=C2)C(F)(F)F)C(=O)NC3=C(C=C4C(=C3)C=NN4)F
# How it was run: as §1
# [5] = compound: CC1=C(C2=C(C=C1)C(=O)C3=CC=CC=C3N2CCCN)C
# How it was run: as §1
# [6] = compound: CC1=C(C=C(C=C1)NC(=O)C2=CC(=CC=C2)C(C)(C)C#N)NC3=CC4=C(C=C3)N=CN(C4=O)C
# How it was run: as §1
# [7] = compound: CC1=C(C=C(C=C1)NC(=O)C2=CC(=CC=C2)N(C)C)NC(=O)C3=CC=C(C=C3)O
# How it was run: as §1
# [8] = compound: CC1=CC=C(C=C1)SC2=C3C=C(SC3=CN=C2)C(=O)N
# How it was run: as §1
# Sequence of UniProt Q9P289 (Q9P289 whole entry, looked up): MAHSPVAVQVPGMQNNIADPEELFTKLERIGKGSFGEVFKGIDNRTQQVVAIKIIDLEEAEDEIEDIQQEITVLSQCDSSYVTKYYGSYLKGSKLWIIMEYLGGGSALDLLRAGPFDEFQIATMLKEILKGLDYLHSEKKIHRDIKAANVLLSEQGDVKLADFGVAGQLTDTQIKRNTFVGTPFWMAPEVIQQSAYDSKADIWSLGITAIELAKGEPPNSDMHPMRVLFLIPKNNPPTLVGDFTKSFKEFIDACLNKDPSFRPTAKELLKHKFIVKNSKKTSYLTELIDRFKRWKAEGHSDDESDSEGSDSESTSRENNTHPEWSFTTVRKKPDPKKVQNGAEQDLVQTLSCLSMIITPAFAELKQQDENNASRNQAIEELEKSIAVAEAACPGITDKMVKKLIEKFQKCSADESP
# Sequence of UniProt P41440 (P41440 whole entry, looked up): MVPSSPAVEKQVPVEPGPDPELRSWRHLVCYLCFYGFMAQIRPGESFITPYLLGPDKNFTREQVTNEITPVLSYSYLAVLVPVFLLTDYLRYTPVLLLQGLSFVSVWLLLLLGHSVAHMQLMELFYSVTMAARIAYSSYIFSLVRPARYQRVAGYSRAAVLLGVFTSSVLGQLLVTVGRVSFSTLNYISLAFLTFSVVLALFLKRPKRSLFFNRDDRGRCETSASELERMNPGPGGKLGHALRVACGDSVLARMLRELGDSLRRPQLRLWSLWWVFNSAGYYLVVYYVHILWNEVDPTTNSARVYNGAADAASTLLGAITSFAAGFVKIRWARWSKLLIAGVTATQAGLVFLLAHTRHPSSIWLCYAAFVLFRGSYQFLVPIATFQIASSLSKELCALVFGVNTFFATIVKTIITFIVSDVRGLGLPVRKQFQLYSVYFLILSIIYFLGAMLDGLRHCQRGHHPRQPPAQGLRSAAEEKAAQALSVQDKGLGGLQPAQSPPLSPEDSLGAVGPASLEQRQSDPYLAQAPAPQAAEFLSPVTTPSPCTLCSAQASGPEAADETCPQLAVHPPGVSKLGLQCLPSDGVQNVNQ
# Sequence of UniProt Q9UJZ1 (Q9UJZ1 whole entry, looked up): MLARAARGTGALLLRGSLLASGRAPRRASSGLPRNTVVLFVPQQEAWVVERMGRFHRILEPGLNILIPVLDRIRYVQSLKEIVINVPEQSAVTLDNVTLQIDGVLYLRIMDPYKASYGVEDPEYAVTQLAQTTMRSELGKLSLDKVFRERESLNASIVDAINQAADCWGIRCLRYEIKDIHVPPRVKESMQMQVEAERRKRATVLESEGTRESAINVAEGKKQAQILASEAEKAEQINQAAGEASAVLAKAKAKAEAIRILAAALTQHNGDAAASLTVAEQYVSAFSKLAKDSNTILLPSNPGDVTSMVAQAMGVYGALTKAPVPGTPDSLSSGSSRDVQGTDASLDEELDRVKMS
# Sequence of UniProt P62316 (P62316 whole entry, looked up): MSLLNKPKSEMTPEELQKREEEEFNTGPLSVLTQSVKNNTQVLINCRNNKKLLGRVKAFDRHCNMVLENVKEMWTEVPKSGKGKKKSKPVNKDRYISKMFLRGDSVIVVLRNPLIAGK
# Sequence of UniProt Q96DI7 (Q96DI7 whole entry, looked up): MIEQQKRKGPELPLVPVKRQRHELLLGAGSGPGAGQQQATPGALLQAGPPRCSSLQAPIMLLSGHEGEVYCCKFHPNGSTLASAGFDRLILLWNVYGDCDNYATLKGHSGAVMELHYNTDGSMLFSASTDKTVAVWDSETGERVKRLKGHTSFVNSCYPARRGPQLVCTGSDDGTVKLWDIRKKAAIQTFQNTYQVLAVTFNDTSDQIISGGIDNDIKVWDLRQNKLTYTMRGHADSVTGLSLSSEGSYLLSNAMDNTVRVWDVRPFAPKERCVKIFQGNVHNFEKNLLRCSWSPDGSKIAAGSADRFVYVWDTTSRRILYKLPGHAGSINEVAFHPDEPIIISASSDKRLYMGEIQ
# Sequence of UniProt Q16637 (Q16637 whole entry, looked up): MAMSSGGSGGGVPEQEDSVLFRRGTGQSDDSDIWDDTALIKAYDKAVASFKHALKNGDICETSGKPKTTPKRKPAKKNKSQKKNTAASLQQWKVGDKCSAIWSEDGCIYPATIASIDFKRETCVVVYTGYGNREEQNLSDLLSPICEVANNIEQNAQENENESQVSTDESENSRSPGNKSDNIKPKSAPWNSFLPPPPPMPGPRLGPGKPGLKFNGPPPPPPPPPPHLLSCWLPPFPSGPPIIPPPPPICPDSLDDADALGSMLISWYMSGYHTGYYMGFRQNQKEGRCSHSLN
# Sequence of UniProt Q8N196 (Q8N196 whole entry, looked up): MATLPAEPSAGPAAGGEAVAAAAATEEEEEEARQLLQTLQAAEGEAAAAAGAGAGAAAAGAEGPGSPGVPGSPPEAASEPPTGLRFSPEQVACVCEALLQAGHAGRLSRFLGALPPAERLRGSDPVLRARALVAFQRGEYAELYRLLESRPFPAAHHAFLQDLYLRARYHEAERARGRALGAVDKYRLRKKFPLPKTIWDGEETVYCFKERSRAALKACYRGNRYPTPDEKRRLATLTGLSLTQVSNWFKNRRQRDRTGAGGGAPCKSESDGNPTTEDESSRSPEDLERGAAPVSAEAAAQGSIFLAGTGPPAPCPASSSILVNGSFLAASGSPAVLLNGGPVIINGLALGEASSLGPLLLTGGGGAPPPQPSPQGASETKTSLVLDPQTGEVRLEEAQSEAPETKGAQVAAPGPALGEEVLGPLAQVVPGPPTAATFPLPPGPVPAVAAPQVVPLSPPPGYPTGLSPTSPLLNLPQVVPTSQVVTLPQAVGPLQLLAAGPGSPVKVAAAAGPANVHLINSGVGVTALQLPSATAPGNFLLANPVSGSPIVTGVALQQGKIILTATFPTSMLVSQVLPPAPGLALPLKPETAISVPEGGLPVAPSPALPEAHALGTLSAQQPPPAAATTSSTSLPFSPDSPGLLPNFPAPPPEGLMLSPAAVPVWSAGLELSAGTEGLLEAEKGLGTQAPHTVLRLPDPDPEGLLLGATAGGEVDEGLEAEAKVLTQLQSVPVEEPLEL
# Sequence of UniProt P29353 (P29353 whole entry, looked up): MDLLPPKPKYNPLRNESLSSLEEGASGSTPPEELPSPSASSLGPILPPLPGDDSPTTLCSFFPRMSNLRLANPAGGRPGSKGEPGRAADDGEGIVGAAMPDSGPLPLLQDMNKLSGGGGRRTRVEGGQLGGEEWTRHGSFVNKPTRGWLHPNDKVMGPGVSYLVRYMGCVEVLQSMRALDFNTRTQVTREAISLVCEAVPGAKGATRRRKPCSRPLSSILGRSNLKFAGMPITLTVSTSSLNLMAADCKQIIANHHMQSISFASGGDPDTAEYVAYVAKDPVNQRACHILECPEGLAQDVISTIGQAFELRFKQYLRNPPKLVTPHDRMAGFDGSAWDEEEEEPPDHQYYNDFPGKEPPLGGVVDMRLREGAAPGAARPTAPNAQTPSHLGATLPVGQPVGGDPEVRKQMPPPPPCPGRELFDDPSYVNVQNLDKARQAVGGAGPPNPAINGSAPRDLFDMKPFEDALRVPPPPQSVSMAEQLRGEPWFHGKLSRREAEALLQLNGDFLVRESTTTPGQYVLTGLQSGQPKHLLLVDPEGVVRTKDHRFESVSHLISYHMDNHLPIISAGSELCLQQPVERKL
# Sequence of UniProt P52630 (P52630 whole entry, looked up): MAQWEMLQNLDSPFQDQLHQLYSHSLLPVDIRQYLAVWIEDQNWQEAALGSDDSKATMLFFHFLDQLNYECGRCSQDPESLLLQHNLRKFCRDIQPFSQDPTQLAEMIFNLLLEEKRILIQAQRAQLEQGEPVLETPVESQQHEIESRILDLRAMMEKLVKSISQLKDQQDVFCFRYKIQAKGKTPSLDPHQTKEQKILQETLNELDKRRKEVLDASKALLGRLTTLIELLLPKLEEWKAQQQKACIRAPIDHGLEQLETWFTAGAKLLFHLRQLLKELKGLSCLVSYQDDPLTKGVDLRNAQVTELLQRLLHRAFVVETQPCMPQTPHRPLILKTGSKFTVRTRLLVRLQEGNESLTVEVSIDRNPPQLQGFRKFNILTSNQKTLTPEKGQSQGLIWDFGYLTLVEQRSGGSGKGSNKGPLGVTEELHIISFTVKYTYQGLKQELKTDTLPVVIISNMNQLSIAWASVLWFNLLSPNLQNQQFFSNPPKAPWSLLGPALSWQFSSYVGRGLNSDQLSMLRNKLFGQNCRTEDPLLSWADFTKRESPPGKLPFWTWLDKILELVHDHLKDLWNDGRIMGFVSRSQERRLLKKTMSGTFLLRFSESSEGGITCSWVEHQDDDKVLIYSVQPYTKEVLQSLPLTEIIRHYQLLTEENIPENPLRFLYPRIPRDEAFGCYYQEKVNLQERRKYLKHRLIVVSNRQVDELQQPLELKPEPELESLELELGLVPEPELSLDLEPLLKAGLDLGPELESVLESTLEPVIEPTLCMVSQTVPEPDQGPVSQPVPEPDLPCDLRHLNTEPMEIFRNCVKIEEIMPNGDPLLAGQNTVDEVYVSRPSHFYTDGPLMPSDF
# Sequence of UniProt Q96EX1 (Q96EX1 whole entry, looked up): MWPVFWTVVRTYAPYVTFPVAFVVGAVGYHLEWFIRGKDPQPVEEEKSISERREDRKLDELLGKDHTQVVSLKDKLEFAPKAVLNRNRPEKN
# Sequence of UniProt Q6PML9 (Q6PML9 whole entry, looked up): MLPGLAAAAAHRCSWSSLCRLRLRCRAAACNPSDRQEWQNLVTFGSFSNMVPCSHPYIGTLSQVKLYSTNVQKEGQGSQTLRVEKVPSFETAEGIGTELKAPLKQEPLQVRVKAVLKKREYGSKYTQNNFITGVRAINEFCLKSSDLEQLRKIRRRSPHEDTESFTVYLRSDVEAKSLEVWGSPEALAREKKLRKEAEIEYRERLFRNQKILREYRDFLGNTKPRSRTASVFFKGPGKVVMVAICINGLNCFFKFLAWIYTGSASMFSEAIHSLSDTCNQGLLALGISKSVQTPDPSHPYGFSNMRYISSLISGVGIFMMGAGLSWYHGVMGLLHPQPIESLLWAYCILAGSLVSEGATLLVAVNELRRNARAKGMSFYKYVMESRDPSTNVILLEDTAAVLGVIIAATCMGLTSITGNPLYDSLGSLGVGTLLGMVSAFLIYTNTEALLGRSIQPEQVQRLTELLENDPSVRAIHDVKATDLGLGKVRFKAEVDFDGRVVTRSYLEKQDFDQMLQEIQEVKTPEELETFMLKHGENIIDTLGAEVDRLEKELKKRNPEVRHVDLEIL
Target,log2 fold change (ibrutinib),log2 fold change [1],log2 fold change (ralimetinib),log2 fold change [2],log2 fold change [3],log2 fold change [4],log2 fold change [5],log2 fold change [6],log2 fold change [7],log2 fold change [8]
SNRNP40 (UniProt Q96DI7),-0.008,0.026,-0.03,-0.047,-0.02,0.042,0.332 (active),0.02,0.069,0.029
SIX5 (UniProt Q8N196),-0.021,0.009,-0.023,-0.046,-0.042,-0.061,0.011,0.017,0.13,0.021
SHC1 isoform 6 (UniProt P29353),0.053,-0.007,-0.02,-0.041,-0.007,-0.016,-0.006,-0.004,0.002,-0.008
SLC30A9 (UniProt Q6PML9),0.061,0.002,-0.03,0.064,0.021,-0.033,0.008,0.017,-0.213,-0.009
"SNX6, A0A0A0MRI2",-0.034,0,-0.005,-0.03,-0.011,-0.032,-0.001,0.018,0.039,-0.004
SRSF7 (UniProt Q16629),-0.114,-0.071,0.074,-0.004,0,-0.005,-0.023,-0.037,0.02,-0.079
SLC19A1 (UniProt P41440),0.049,0.013,-0.004,-0.054,-0.019,0.019,-0.044,0.009,0.004,-0.003
SRM (UniProt P19623),0.018,0.007,0.025,-0.047,-0.011,-0.003,-0.006,0.003,0,-0.011
SMIM12 (UniProt Q96EX1),0.04,0.013,0.021,-0.049,-0.024,-0.008,-0.002,0.038,-0.064,-0.011
SMN1 (UniProt Q16637),-0.085,-0.028,0.01,-0.01,0.002,0.001,-0.018,0.018,0.137,-0.045
SLC12A6 (UniProt Q9UHW9),0.01,-0.021,-0.037,-0.014,0.011,0.001,-0.012,0.012,0.024,-0.021
SPR (UniProt P35270),0.027,0.293,0.024,0,-0.048,-0.051,-0.038,-0.046,-0.028,0.023
SNCA (UniProt P37840),0.102,-0.148,0.028,0.02,0.013,0.036,-0.068,-0.042,-0.059,0.028
SULT1A1 (UniProt P50225),0.02,-0.027,0.028,-0.03,0.03,-0.009,-0.06,0.022,0.047,0.006
STK36 (UniProt Q9NRP7),0.019,-0.182,-0.087,-0.416,0.071,-0.058,-0.176,0.408,-0.004,-0.097
STIM1 (UniProt Q13586),0.033,0.043,0.023,-0.021,0.027,0.003,0.023,0.001,0.008,0.027
SMG1 (UniProt Q96Q15),0.041,0.017,0.044,-0.019,-0.003,0.005,0.027,0.023,0.017,0.007
SNRPD2 (UniProt P62316),-0.028,-0.033,-0.018,-0.041,0.007,-0.011,0.016,0.01,0.015,-0.005
STK4 (UniProt Q13043),0.056,0.324,-0.006,0.007,0.004,-0.023,-0.015,-0.036,0.024,-0.07
SSU72 (UniProt Q9NP77),0.075,0.031,0.026,-0.002,0.038,-0.018,0.025,0.001,0.015,0.03
SH3GL1 (UniProt Q99961),-0.004,0,0.031,0.006,-0.015,-0.03,0.017,0.025,0.006,-0.012
STK26 (UniProt Q9P289),-0.043,0.113,-0.018,0.004,-0.015,-0.021,0.006,-0.028,0.035,-0.025
SVIP (UniProt Q8NHG7),0.088,-0.031,0.01,-0.062,-0.017,-0.029,-0.014,0.075,0.017,-0.019
STAT2 (UniProt P52630),0.007,0.007,0.04,-0.026,-0.003,0.009,-0.002,-0.059,0.003,0.004
SLC39A11 (UniProt Q8N1S5),-0.065,-0.008,-0.136,-0.042,-0.023,0.051,0.16,-0.074,-0.089,0.001
SUZ12 (UniProt Q15022),-0.043,0.013,0.003,-0.036,0.007,-0.023,-0.09,0.289 (active),0.048,-0.01
SLC20A1 (UniProt Q8WUM9),0.022,-0.028,-0.013,-0.08,0.05,0.072,-0.015,0.027,0.002,-0.054
STOML2 (UniProt Q9UJZ1),0.017,-0.012,-0.015,-0.028,0.033,-0.025,-0.04,0,0.002,-0.006
SRP54 (UniProt P61011),-0.039,-0.023,0.031,0.015,0.036,0.034,-0.069,-0.021,0.007,-0.009
SNRPD3 (UniProt P62318),-0.033,0.035,0.067,-0.018,-0.05,0.017,0.019,-0.012,-0.004,-0.008
